# Rab9 prom act: qHTS Assay for Rab9 Promoter Activators; Huh7 Rab9 promoter-luciferase reporter, luminescence, 24 h; Potency, µM (top dose mostly 9.22 µM), for inactives: at the highest dose activation, negative = inhibition, hits mostly activators; 320,000 compounds, 2.8% hits; AID 485297, 2010; note: % of control where 0% means no effect; nearly all actives have a fitted effect of over 60% in size
#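 Huh7 cells stably carrying a Rab9 promoter-luciferase reporter, 1500 cells per well in OP-MEM I with 10% FBS, treated with compound 24 hours at 37C. Luciferase activity read by luminescence after 10 minutes with Amplite reagent.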
# ELG1 repair inh: qHTS screen for small molecules that inhibit ELG1-dependent DNA repair in human embryonic kidney (HEK293T) cells expressing luciferase-tagged ELG1; Potency, µM (doses to about 46.1 µM), for the others: top-dose activity change, negative = inhibition, hits mostly inhibitors; 330,000 compounds, 2.3% hits; AID 504467, 2011; HEK293T ELG1-luciferase reporter, luminescence, 16 h; DNA damage induced by 5-fluorouridine; note: % is set by controls: 0 for no effect and ±100 for the full control effect; nearly all actives have a fitted effect of over 55% in size
#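 5-Fluorouridine DNA damage + compound/DMSO, 2,000 cells/well, 16 h, 37 °C/5% CO2. ONE-Glo, 30 min RT, luminescence. Readout = decrease in reporter signal.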
# FLuc counter: qHTS profiling assay for firefly luciferase inhibitor/activator using purifed enzyme and Km concentrations of substrates (counterscreen for miR-21 project); Luciferin 4-monooxygenase (Photinus pyralis), P08659; purified FLuc, Km substrates, luminescence inhibition; Potency, µM (titrated, usually from 57.5 µM), without a hit: at the highest dose activity change, negative = inhibition, hits mostly inhibitors; 360,000 compounds, 6.9% hits;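 note: plate controls were vehicle for no effect and reference inhibitor for full effect; nearly all actives have a fitted effect of over 55% in size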
# Target sequence (P08659 whole entry, looked up): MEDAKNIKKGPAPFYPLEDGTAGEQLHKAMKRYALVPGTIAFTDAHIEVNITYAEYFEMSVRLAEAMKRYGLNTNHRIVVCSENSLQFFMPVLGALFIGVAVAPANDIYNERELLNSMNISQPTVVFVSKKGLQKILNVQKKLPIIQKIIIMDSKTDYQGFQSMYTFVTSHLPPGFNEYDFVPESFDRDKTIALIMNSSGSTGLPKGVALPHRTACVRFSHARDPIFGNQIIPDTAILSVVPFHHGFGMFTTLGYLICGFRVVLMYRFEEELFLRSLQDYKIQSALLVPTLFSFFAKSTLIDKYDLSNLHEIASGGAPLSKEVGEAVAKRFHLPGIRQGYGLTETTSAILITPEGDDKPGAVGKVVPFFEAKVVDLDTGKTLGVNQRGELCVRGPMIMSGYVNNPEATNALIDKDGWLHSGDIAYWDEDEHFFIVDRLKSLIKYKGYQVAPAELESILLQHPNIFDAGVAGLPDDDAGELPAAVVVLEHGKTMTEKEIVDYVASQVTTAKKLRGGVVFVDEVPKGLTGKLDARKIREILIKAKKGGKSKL
#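 Purified P. pyralis luciferase (10nM final) with 10uM D-luciferin and 10uM ATP (Km levels) in 50mM Tris acetate pH 7.5, 10mM Mg acetate, 0.01% Tween-20, 0.05% BSA; qHTS 6-point titration, ~60 µM downward; luminescence read.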
# SMN2 splice up: qHTS Assay for Enhancers of SMN2 Splice Variant Expression; HEK293 SMN2-luciferase splicing reporter, luminescence, 30-36 h; 210,000 compounds, 2.8% hits; Potency, µM (top dose mostly 46.1 µM), inactives show at the highest dose activity change, positive = activation, hits mostly activators; AID 1458, 2008; note: % of control where 0% means no effect; nearly all actives have a fitted effect of over 55% in size
#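 qHTS luciferase splicing reporter: luminescence rises when SMN2 exon 7 is included in transfected HEK293 cells. Compound exposure lasted 30-36 h at 37C, with 4.5 mM final sodium butyrate as control, followed by a ONE-Glo read.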
# NPC1 prom act: qHTS Assay for NPC1 Promoter Activators; 320,000 compounds, 2.4% hits; Potency, µM (series often up to 9.22 µM), without a hit: at the top dose activation, actives largely listed as activators; Huh7 NPC1 promoter luciferase reporter, 24 h; note: % of control where 0% means no effect; nearly all actives have a fitted effect of over 60% in size
#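 Readout is luciferase luminescence, reflecting NPC1 promoter activation in stably transfected Huh7 cells after 24 h compound exposure at 37 °C in reduced-serum medium with 10% FBS.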
# ELG1 genotox: qHTS screen for small molecules that induce genotoxicity in human embryonic kidney (HEK293T) cells expressing luciferase-tagged ELG1; AID 504466, 2011; HEK293T ELG1-luciferase reporter, luminescence, 16 h; 330,000 compounds, 1.3% hits; Potency, µM (top dose mostly 46 µM), inactives show at the highest dose activity change, positive = activation, usual class: activators; note: % of control where 0% means no effect; nearly all actives have a fitted effect of over 60% in size
#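 Reporter readout depends on ELG1 protein level, which increases with genetic stress. After 16 hr compound exposure at 37 °C, luciferase activity was quantified using ONE-Glo.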
# An asterisk follows results filed as active; ? = inconclusive; . = no result shown. A selection: hits, their analogues and other compounds. The true share with any hit is near 9.4%. Calls come from the whole dose curve; as a rule, active = well fitted curve in the direction sought with a large enough effect; inconclusive = small, poorly fitted or top-dose-only effect, or another doubt; inactive = no such curve, though single readings can be large; an effect the other way counts as inactive or inconclusive. Potency is the fitted concentration of half-maximal effect.
SMILES,Rab9 prom act,ELG1 repair inh,FLuc counter,SMN2 splice up,NPC1 prom act,ELG1 genotox
Cc1ccc(CN(C)C(=O)c2cc(COc3ccc(F)cc3Cl)on2)o1,14%,?,21µM*,.,14%,9%
Cc1ccc(C)c(S(=O)(=O)NCC(c2ccco2)S(=O)(=O)c2ccc(F)cc2)c1 (stereo unspecified),.,.,4%,.,.,.
COc1cc(/C=C/c2nc3ccccc3c(=O)[nH]2)cc(Cl)c1O,0%,?,-7%,.,15%,2%
Cn1c(N2CCCC2)nc2c1c(=O)n(Cc1ccc(Cl)cc1)c(=O)n2C,1%,21µM*,-1%,-26%,-6%,-5%
Cc1ccc(C(C)C)c(OCC(=O)Nc2cc(-c3nc4ccccc4[nH]3)ccc2C)c1,.,.,-9%,-64%,.,.
O=C(Nc1ccc(Cl)cc1)Nc1ccon1,6%,-2%,?,.,-22%,3%
O=C(CN1C(=O)C2(SCC(=O)N2c2ccccc2)c2ccccc21)Nc1ccccc1C(F)(F)F (stereo unspecified),.,.,-4%,.,.,.
Cc1ccc(NCc2cccn2-c2nnc(N3CCC(C(=O)NCCc4ccc(Cl)cc4)CC3)s2)cc1,.,.,3%,-43%,.,.
COc1cccc(CN(C)C(=O)c2ccc(OCC(=O)Nc3cccc(C(F)(F)F)c3)c(OC)c2)c1,-31%,15µM*,3%,.,-26%,-8%
Cc1ccc(NC(=O)CN(C)C(=O)Cc2c[nH]c3ccccc23)cc1,.,23%,.,.,.,0%
COc1ccc(CCn2c(-c3cccc([N+](=O)[O-])c3)nc3nc4ccccc4nc32)cc1OC,10%,?,-1%,-10%,2%,-2%
CC(=O)c1ccc(N2CCN(C(=O)c3cccs3)CC2)c(F)c1,0%,?,3%,.,21%,-9%
COc1ccccc1NC(=O)CSc1nc2nc(C)cc(C)c2c(=O)[nH]1,-3%,13%,-1%,3.5µM*,-2%,17%
O=C(COc1ccccc1)Nc1ccc(-c2ccc(N3CCOCC3)nn2)cc1,2.2µM*,20%,?,.,?,?
O=[N+]([O-])c1ccc(Oc2cccc3cccnc23)c(Cl)c1,-11%,12%,4%,.,2%,1%
O=C(Nc1c(C(=O)O)oc2ccccc12)c1ccc(C(F)(F)F)cc1,.,.,9.5µM*,.,.,.
CCCc1nnc(NC(=O)Nc2ccccc2Cl)s1,.,.,?,16µM*,.,.
Cc1oc(CC(C)C)cc1C(=O)Nc1ccc(C(=O)O)cc1,21%,?,12µM*,11%,?,-41%
O=[N+]([O-])c1ccccc1/C=N/Nc1nccnc1Cl,3.5µM*,?,27µM*,22%,?,?
COc1ccccc1[C@]1(C)ON(c2ccccc2C(F)(F)F)C1=O,2%,21µM*,4%,.,-12%,-3%
Cc1ccc(C(=O)Nc2ccc(O)cc2C(=O)O)cc1,-1%,4%,11µM*,-3%,-4%,-5%
COc1cccc2c1-c1c(C(=O)O)cccc1C2=O,-1%,-3%,12%,.,-4%,0%
COc1cc(C=C2C(=O)c3ccccc3C2=O)ccc1O,-7%,15%,3µM*,.,1%,2%
Cc1ccc2nc(-c3ccc(NC(=O)Cc4ccccc4)cc3)sc2c1,.,.,11µM*,?,.,.
Cc1cc2nc(-c3cccc(NC(=O)C(C)C)c3C)oc2cc1C,.,.,0.48µM*,.,.,.
SMILES,Rab9 prom act,ELG1 repair inh,FLuc counter,SMN2 splice up,NPC1 prom act,ELG1 genotox
COc1cccc(-c2nn(C)c3sc(C(=O)NCc4ccc(C)o4)cc23)c1,7%,?,2%,16µM*,12%,-17%
O=C(N/N=C/c1cc([N+](=O)[O-])ccc1Cl)c1cnccn1,-30%,12%,-1%,.,-11%,17%
Cc1ccc(NC(=O)Cn2nc(-c3ccco3)ccc2=O)cc1Cl,0%,-12%,-3%,.,1%,-1%
O=C(COc1ccccc1Cl)Nc1ccc2c(c1)OCO2,?,?,3.4µM*,.,2.8µM*,3.5µM*
COc1ccc(/C=C\c2onc(C)c2S(=O)(=O)N2CCC(C(=O)Nc3ccc(F)cc3F)CC2)cc1,.,.,4%,-9%,.,.
COc1cc2nc(-c3ccc(Br)o3)oc(=O)c2cc1OC,2%,10%,3%,-6%,-3%,6%
Cc1cccc(C(=O)O/N=C(/c2ccccc2)c2ccncc2)c1,-3%,-15%,?,-1%,-2%,-2%
COc1ccc(NC(=O)N2CCCCCC2)cc1,14%,?,?,20%,16%,?
Cc1nc(SCc2ccc(C#N)cc2)n[nH]1,9%,?,-19%,.,11%,2%
CCc1ccc(-c2nc(SCC(=O)NC3CCS(=O)(=O)C3)n[nH]2)cc1 (stereo unspecified),19%,?,5.4µM*,.,20%,?
COc1cccc(NC(=O)c2ccc3c(c2)N(C)CCS3)c1,3.5µM*,?,2.7µM*,.,1.3µM*,?
COC(=O)/C=C/c1ccc(OC(=O)OC)c(OC(=O)OC)c1,-12%,9%,-20%,14µM*,-10%,10%
S=c1[nH]nc(-c2cc3c(s2)-c2ccccc2CC3)o1,?,?,17µM*,14µM*,26%,?
COc1cc(/C=N/NC(=O)c2cc(-c3cccn3C)n[nH]2)cc(OC)c1OC,2%,?,?,?,-3%,-3%
CCC(CO)NC(=O)C(=O)Nc1c2c(nn1-c1ccc(F)cc1)CSC2 (stereo unspecified),.,.,-15%,.,.,.
CCN(CC)c1ccc(-n2c(O)c(C=C3N=c4ccccc4=N3)sc2=S)cc1,0%,14%,-1%,18%,0%,3%
COc1ccccc1CN(C(=O)CNC(=O)c1ccco1)C(C(=O)NCC1CCCO1)c1ccc(OC)c(OC)c1 (stereo unspecified),12%,13%,1%,.,-3%,-4%
O=C(OCc1ccccc1)c1ccccc1O,.,?,.,1%,.,.
Cc1nc(NC(=O)C2CCCC2)sc1Cc1ccc2c(c1)OCO2,?,?,17µM*,?,16%,15%
